{
  "source": "the supplement of paper PMC13380429",
  "key": {"[1]": {"tested_on": "Vero E6 infected with SARS-CoV-2", "assay": "morphology score (similarity to uninfected cells); higher = more like uninfected cells", "details": "24 h"}, "[2]": {"tested_on": "Vero E6 infected with SARS-CoV-2", "assay": "SARS-CoV-2 infection rate relative to infected DMSO; higher = more infection, active = 60 or less", "details": "24 h"}},
  "data": [
    {"smiles": "CC(=O)OCC1=C(C(=O)O)N2C(=O)[C@@H](NC(=O)Cc3cccs3)[C@H]2SC1", "note": "[cephalothin] (10 µM)", "values": [
      {"measurement": "morphology score", "setting": "[1]", "result": -0.0126},
      {"measurement": "SARS-CoV-2 infection rate", "setting": "[2]", "result": "102% (inactive)"}
    ]},
    {"smiles": "O=C(CBr)N1CC([N+](=O)[O-])([N+](=O)[O-])C1", "note": "(10 µM)", "values": [
      {"measurement": "morphology score", "setting": "[1]", "result": 0.0284},
      {"measurement": "SARS-CoV-2 infection rate", "setting": "[2]", "result": "116% (inactive)"}
    ]},
    {"smiles": "COc1ccc(S(=O)(=O)Nc2c(C)cc(C)cc2C)cc1", "note": "(10 µM)", "values": [
      {"measurement": "morphology score", "setting": "[1]", "result": 0.217},
      {"measurement": "SARS-CoV-2 infection rate", "setting": "[2]", "result": "80.5% (inactive)"}
    ]},
    {"smiles": "Cc1c(NC(=O)N2CCOCC2)ccc2c1c1ccccc1n2C(C)C", "note": "(10 µM)", "values": [
      {"measurement": "morphology score", "setting": "[1]", "result": 0.121},
      {"measurement": "SARS-CoV-2 infection rate", "setting": "[2]", "result": "106% (inactive)"}
    ]},
    {"smiles": "CCS(=O)(=O)N1CCC([C@@H](C)n2c(C)c(C(=O)NCc3c(OC)cc(C)[nH]c3=O)c3ccccc32)CC1", "note": "(10 µM)", "values": [
      {"measurement": "morphology score", "setting": "[1]", "result": -0.000259},
      {"measurement": "SARS-CoV-2 infection rate", "setting": "[2]", "result": "102% (inactive)"}
    ]},
    {"smiles": "Nc1nc(/C(=C/CC(=O)O)C(=O)N[C@@H]2C(=O)N3C(C(=O)O)=CCS[C@H]23)cs1", "note": "[ceftibuten] (10 µM)", "values": [
      {"measurement": "morphology score", "setting": "[1]", "result": 0.161},
      {"measurement": "SARS-CoV-2 infection rate", "setting": "[2]", "result": "103% (inactive)"}
    ]},
    {"smiles": "O=C(NC(=O)c1c(F)cccc1F)Nc1cc(Cl)c(OC(F)(F)C(F)C(F)(F)F)cc1Cl", "note": "(stereo not given) [lufenuron] (10 µM)", "values": [
      {"measurement": "morphology score", "setting": "[1]", "result": -0.0435},
      {"measurement": "SARS-CoV-2 infection rate", "setting": "[2]", "result": "111% (inactive)"}
    ]},
    {"smiles": "NC(=O)Nc1sc(-c2ccc(F)cc2)cc1C(N)=O", "note": "(0.833333 µM)", "values": [
      {"measurement": "morphology score", "setting": "[1]", "result": 0.0683},
      {"measurement": "SARS-CoV-2 infection rate", "setting": "[2]", "result": "95.5% (inactive)"}
    ]},
    {"smiles": "CC(C)n1cnc2c(NCCc3ccc(O)cc3)nc(-c3csc4ccccc34)nc21", "note": "[stemregenin-1] (10 µM)", "values": [
      {"measurement": "morphology score", "setting": "[1]", "result": 0.692},
      {"measurement": "SARS-CoV-2 infection rate", "setting": "[2]", "result": "67% (inactive)"}
    ]},
    {"smiles": "Nc1ccn([C@@H]2CS[C@H](CO)O2)c(=O)n1", "note": "[lamivudine] (10 µM)", "values": [
      {"measurement": "morphology score", "setting": "[1]", "result": -0.00863},
      {"measurement": "SARS-CoV-2 infection rate", "setting": "[2]", "result": "102% (inactive)"}
    ]},
    {"smiles": "CCCCCCCCCCC(CO)CCCCCCCC", "note": "(stereo not given) [2-octyldodecan-1-ol] (10 µM)", "values": [
      {"measurement": "morphology score", "setting": "[1]", "result": 0.0425},
      {"measurement": "SARS-CoV-2 infection rate", "setting": "[2]", "result": "110% (inactive)"}
    ]},
    {"smiles": "CCOc1ccc(-n2c([C@@H](C)N(Cc3cccnc3)C(=O)Cc3ccc(OC(F)(F)F)cc3)nc3ncccc3c2=O)cc1", "note": "(racemic) (10 µM)", "values": [
      {"measurement": "morphology score", "setting": "[1]", "result": 0.181},
      {"measurement": "SARS-CoV-2 infection rate", "setting": "[2]", "result": "98.8% (inactive)"}
    ]},
    {"smiles": "CCOc1cc(N2CCC(O)CC2)ccc1Nc1ncc2c(n1)N(C)c1ccccc1C(=O)N2C", "note": "(0.833333 µM)", "values": [
      {"measurement": "morphology score", "setting": "[1]", "result": -0.0631},
      {"measurement": "SARS-CoV-2 infection rate", "setting": "[2]", "result": "114% (inactive)"}
    ]},
    {"smiles": "Cc1nc2n(c(=O)c1CCN1CCC(c3noc4cc(F)ccc34)CC1)CCCC2O", "note": "(stereo not given) [paliperidone] (10 µM)", "values": [
      {"measurement": "morphology score", "setting": "[1]", "result": 0.08},
      {"measurement": "SARS-CoV-2 infection rate", "setting": "[2]", "result": "108% (inactive)"}
    ]},
    {"smiles": "Cc1cc(CN)cc(C)c1NC(=O)c1ccc(-c2cc(Cl)ccc2Cl)o1", "note": "(10 µM)", "values": [
      {"measurement": "morphology score", "setting": "[1]", "result": 0.717},
      {"measurement": "SARS-CoV-2 infection rate", "setting": "[2]", "result": "7.5% (active)"}
    ]},
    {"smiles": "O=C(Oc1ccc([N+](=O)[O-])cc1)N1CCC(C(O)(c2ccc3c(c2)OCO3)c2ccc3c(c2)OCO3)CC1", "note": "(10 µM)", "values": [
      {"measurement": "morphology score", "setting": "[1]", "result": 0.0091},
      {"measurement": "SARS-CoV-2 infection rate", "setting": "[2]", "result": "103% (inactive)"}
    ]},
    {"smiles": "CC(=O)c1ccc2c(c1)N(CCCN1CCC(CCO)CC1)c1ccccc1S2", "note": "[piperacetazine] (10 µM)", "values": [
      {"measurement": "morphology score", "setting": "[1]", "result": 0.384},
      {"measurement": "SARS-CoV-2 infection rate", "setting": "[2]", "result": "75% (inactive)"}
    ]},
    {"smiles": "Cc1nnc(-c2ccc3occ(-c4ccc([S+](C)[O-])cc4)c3c2)o1", "note": "(stereo not given) (10 µM)", "values": [
      {"measurement": "morphology score", "setting": "[1]", "result": -0.00242},
      {"measurement": "SARS-CoV-2 infection rate", "setting": "[2]", "result": "92.5% (inactive)"}
    ]},
    {"smiles": "C[C@]12CCC(=O)C=C1CC[C@@H]1[C@@H]2C(=O)C[C@]2(C)C(=O)CC[C@@H]12", "note": "[adrenosterone] (10 µM)", "values": [
      {"measurement": "morphology score", "setting": "[1]", "result": -0.109},
      {"measurement": "SARS-CoV-2 infection rate", "setting": "[2]", "result": "97.5% (inactive)"}
    ]},
    {"smiles": "O=S(=O)(NCC1CC1)c1ccc(Nc2nccc(N3CCCc4cc(O)ccc43)n2)cc1", "note": "[pyrintegrin] (0.833333 µM)", "values": [
      {"measurement": "morphology score", "setting": "[1]", "result": 0.71},
      {"measurement": "SARS-CoV-2 infection rate", "setting": "[2]", "result": "60.5% (inactive)"}
    ]},
    {"smiles": "CN1[C@@H]2CC[C@H]1C[C@@H](OC(c1ccccc1)c1ccccc1)C2", "note": "[benztropine-mesylate] (10 µM)", "values": [
      {"measurement": "morphology score", "setting": "[1]", "result": 0.481},
      {"measurement": "SARS-CoV-2 infection rate", "setting": "[2]", "result": "84.5% (inactive)"}
    ]},
    {"smiles": "O=C1CN(/N=C/c2ccc([N+](=O)[O-])o2)C(=O)N1", "note": "[nitrofurantoin] (10 µM)", "values": [
      {"measurement": "morphology score", "setting": "[1]", "result": 0.168},
      {"measurement": "SARS-CoV-2 infection rate", "setting": "[2]", "result": "112% (inactive)"}
    ]},
    {"smiles": "Nc1nc(NC2CC2)c2ncn([C@H]3C=C[C@@H](CO)C3)c2n1", "note": "(10 µM)", "values": [
      {"measurement": "morphology score", "setting": "[1]", "result": 0.0446},
      {"measurement": "SARS-CoV-2 infection rate", "setting": "[2]", "result": "102% (inactive)"}
    ]},
    {"smiles": "CCc1cccc(CC)c1NC(=O)N1Cc2[nH]nc(NC(=O)c3ccc(N4CCN(C)CC4)cc3)c2C1", "note": "(10 µM)", "values": [
      {"measurement": "morphology score", "setting": "[1]", "result": 0.108},
      {"measurement": "SARS-CoV-2 infection rate", "setting": "[2]", "result": "113% (inactive)"}
    ]},
    {"smiles": "N[C@@H](Cc1ccc(O)cc1)C(=O)NCC(=O)NCC(=O)O", "note": "(10 µM)", "values": [
      {"measurement": "morphology score", "setting": "[1]", "result": -0.0946},
      {"measurement": "SARS-CoV-2 infection rate", "setting": "[2]", "result": "114% (inactive)"}
    ]}
  ]
}
